# Test results published in PubChem BioAssay (Tox21).
# Values joined by “and” are separate entries in the source; they are usually repeats but may differ in a detail not shown here. Identical values can stand only once. Active and inactive are the calls of the source. The call rests on the fitted dose curve.
# Target: Estrogen receptor (Homo sapiens) (UniProt P03372)
# Test: qHTS assay to identify small molecule agonists of the estrogen receptor alpha (ER-alpha) signaling pathway in the presence of an antagonist (AID 1259383); further: nearly all actives have a fitted effect of over 15% in size; on activation: top concentration of the series differs between compounds
# Conditions: VM7Luc4E2 cells, ERE-luciferase, +ICI-182,780, 22 h; series mostly up to 92.4 µM; activation: at the top concentration
# From the text: National Center for Advancing Translational Sciences [NCATS] NIH Chemical Genomics Center [NCGC] U.S. Environmental Protection Agency [EPA] National Institutes of Environmental Health Sciences [NIEHS] National Toxicology Program [NTP] Assay overview: Estrogen receptor (ER), a member of nuclear hormone receptor plays an important role in development, metabolic homeostasis and reproduction. Two subtypes of ER, ER-alpha and ER-beta, have similar expression patterns with some uniqueness in both types. Endocrine disrupting chemicals (EDCs) and their interactions with steroid hormone receptors like ER causes disruption of normal endocrine function. Therefore, it is important to understand the effect of environmental chemicals in ER signaling pathway. For identifying ER agonists, VM7Luc4E2 cell line has been used in the current assay. VM7Luc4E2 cell line (provided by Denison MS, University of California) endogenously expresses full-length ER-alpha and is stably transfected with a plasmid containing four estrogen responsive elements (ERE) upstream of a luciferase reporter gene. This current screening for measuring luciferase reporter gene activity using VM7Luc4E2 cells against Tox21 10K library collection is a confirmation study on agonist mode screening in presence of ER-antagonist (ICI-182,780) at 10.0nM final concentration.
# Assay Protocol Summary: VM7Luc4E2 cells were cultured in phenol red free assay medium containing 10% charcoal stripped FBS for 5 days prior to the assay. The cells were dispensed at 4,000 cells in 4uL of assay medium per well into white wall/solid-bottom 1536-well plates (Corning Life Sciences, Corning, NY) using a Multidrop Combi (Thermo Fisher Scientific Inc., Waltham, MA) dispenser. After the assay plates were incubated at 37C and 5% CO2 for 24hr, 1uL of 10.0nM (final concentration) ICI-182,780 or assay buffer was added using two separate tips of Flying Reagent Dispenser (FRD, Aurora Discovery, San Diego, CA). Then 23nL of compounds dissolved in DMSO at 15 concentrations and positive controls or DMSO only was transferred to the assay plates by a Pintool station (Wako, San Diego, CA). The assay plates were incubated at 37C and 5% CO2 for 22hr. For luciferase read, 4uL/well ONE-Glo reagent (Promega Corporation, Madison, WI) was added to each well using FRD and after 30min incubation at room temperature, luminescence signal was measured on ViewLux plate reader (PerkinElmer, Shelton, CT).
# On the % scale 0 is the no-effect control and ±100 the full control effect; potency means the concentration at half of the fitted maximal effect.
# Sequence of Estrogen receptor (Homo sapiens) (P03372 whole entry, looked up): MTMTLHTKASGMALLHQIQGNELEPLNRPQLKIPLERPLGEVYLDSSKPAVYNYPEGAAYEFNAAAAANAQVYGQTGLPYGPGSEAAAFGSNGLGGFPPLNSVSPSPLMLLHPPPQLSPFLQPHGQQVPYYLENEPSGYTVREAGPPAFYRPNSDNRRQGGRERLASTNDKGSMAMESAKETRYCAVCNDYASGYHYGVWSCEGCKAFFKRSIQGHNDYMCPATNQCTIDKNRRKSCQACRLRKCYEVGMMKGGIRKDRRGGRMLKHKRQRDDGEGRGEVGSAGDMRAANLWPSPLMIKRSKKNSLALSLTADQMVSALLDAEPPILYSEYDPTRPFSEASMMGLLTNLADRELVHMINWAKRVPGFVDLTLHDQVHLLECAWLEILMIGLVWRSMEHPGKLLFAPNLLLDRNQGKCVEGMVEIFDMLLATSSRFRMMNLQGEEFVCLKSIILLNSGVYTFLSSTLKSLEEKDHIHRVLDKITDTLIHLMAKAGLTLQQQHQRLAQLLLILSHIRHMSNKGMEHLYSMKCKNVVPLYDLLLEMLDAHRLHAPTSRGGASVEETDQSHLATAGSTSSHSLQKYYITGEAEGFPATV
SMILES,activation,Potency
Cc1ccc(O)c(N)c1,1.39% (inactive),
C[C@H]1NCc2cc(-c3ccc4c(=O)c(C(=O)O)cn(C5CC5)c4c3OC(F)F)ccc21,-0.399% [at 19 µM] (inactive),
Clc1nnc(Cl)c2ccccc12,1.66% (inactive),
C=Cc1cccc(C)c1,,inactive
O=C(/C=C/c1ccccc1)OC/C=C/c1ccccc1,4.74% (inactive),
CCCCOC(=O)CO,-0.261% (inactive),
Nc1cc(Cl)c(O)c(Cl)c1,0.974% (inactive),
COC(=O)C1=C(C)NC(C)=C(C(=O)OCCN2CCN(C(c3ccccc3)c3ccccc3)CC2)C1c1cccc([N+](=O)[O-])c1 (stereo not given),0.0215% [at 42.5 µM] (inactive),
CC(C)NC[C@@H](O)COc1ccc(CC(N)=O)cc1,-0.422% [at 42.5 µM] (inactive),
CCN(CC)c1ccc2c(-c3ccc(S(=O)(=O)O)cc3S(=O)(=O)[O-])c3ccc(=[N+](CC)CC)cc-3oc2c1,-7.98% (inactive),
CCn1c2ccccc2c2cc([N+](=O)[O-])ccc21,-1.38% (inactive),
Cc1c(F)c(N2CCNC(C)C2)cc2c1c(=O)c(C(=O)O)cn2C1CC1 (stereo not given),-0.575% [at 42.5 µM] (inactive),
Cc1cc(C(C)(C)C)cc(C)c1CC1=NCCN1,1.02% [at 42.5 µM] (inactive),
O=[N+]([O-])c1cccc(C(F)(F)F)c1,-1.4% (inactive),
C=C(C)c1cccc(C(=C)C)c1,0.283% (inactive),
C#Cc1ccc(-c2ccccc2F)cc1,1.78% [at 42.5 µM] (inactive),
CCCCCCCC,-1.32% (inactive),
CC(C)(c1cc(Br)c(OCC(Br)CBr)c(Br)c1)c1cc(Br)c(OCC(Br)CBr)c(Br)c1 (stereo not given),0.317% [at 42.5 µM] (inactive),
CCCCCCCCCCC[C@@H](C[C@@H]1OC(=O)[C@H]1CCCCCC)OC(=O)[C@H](CC(C)C)NC=O,-0.0462% [at 42.5 µM] (inactive),
C=Cc1ccccc1C=C,-0.378% [at 240 µM] (inactive),

SMILES,activation,Potency
S=c1nccc[nH]1,-0.174% (inactive),
Cc1c(C)c2c(c(C)c1OC(=O)c1cccnc1)CC[C@@](C)(CCC[C@H](C)CCC[C@H](C)CCCC(C)C)O2,0.0815% [at 42.5 µM] (inactive),
CCCCCCCCCCCCCCCC[N+](C)(C)CC,,inactive
FC(F)(F)c1cccc(Cl)c1,-0.182% (inactive),
CCCC[P+](C)(CCCC)CCCC,1.95% (inactive),
CC1(C)[C@@H](O)CC[C@]2(C)[C@H]3C(=O)C=C4[C@@H]5C[C@@](C)(C(=O)O)CC[C@]5(C)CC[C@@]4(C)[C@]3(C)CC[C@@H]12,-0.931% (inactive),
COC(=O)Nc1nc2ccc(C(=O)c3ccccc3)cc2[nH]1,13.6% [at 42.5 µM] (inactive),
COc1cc2nc(N3CCN(C(=O)c4ccco4)CC3)nc(N)c2cc1OC,0.868% [at 19 µM] (inactive),
C#CC1(O)CC[C@H]2[C@@H]3CCC4=CCCC[C@@H]4[C@H]3CC[C@@]21C (stereo not given in full),,611 nM (active) and 473 nM (active)
CN(C)c1ccc(C(=C2C=CC(=[N+](C)C)C=C2)c2ccc(N(C)C)cc2)cc1,,inactive
CCN(CC)C(=O)c1cc(S(=O)(=O)Cc2ccccc2)c(N2CCC(c3ccccc3)CC2)cc1N(CC)CCN(C)C,-1.53% [at 42.5 µM] (inactive),
Cc1cccc(C(=O)O)c1O,-0.217% [at 42.5 µM] (inactive),
C=CC(=O)Nc1cc2c(Nc3ccc(F)c(Cl)c3)ncnc2cc1OCCCN1CCOCC1,-0.896% [at 42.5 µM] (inactive),
CC(C)(C)c1ccc(C(O)CCCN2CCC(C(O)(c3ccccc3)c3ccccc3)CC2)cc1 (stereo not given),-0.219% [at 42.5 µM] (inactive),
OC/C=C/CO,2.82% (inactive),
O=S(=O)(O)c1ccc(N=Nc2c(O)ccc3ccccc23)cc1,-4.8% (inactive),
Nc1ccc(Oc2ccc(Cl)cc2)cc1,3.57% (inactive),
O=C(O)c1ccc2cc(C(=O)O)ccc2c1,0.134% (inactive),
C=CC(=O)OCCOC(=O)C=C,,61.1 µM (active)
O=c1[nH]c(=O)n([C@H]2C[C@H](O)[C@@H](CO)O2)cc1F,-2.21% [at 42.5 µM] (inactive),
